Bioassay records (PubChem BioAssay)
Compounds with a hit are over-represented: about 2.1% of the library has one in this group of screens.
ROS inducer – ROS inducers in U2OS cancer cells, primary screen, cell-based, H2DCF-DA fluorescence; U2OS ROS induction; ROS induction (% of piperlongumine), % at 10 µM; hit rate 2% among 46,000; AID 624156, 2012; in the data active means ROS induction above about 79%, passing the limit was not always enough;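 further: 0% = DMSO vehicle median and 100% = reference compound median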
YB-1 expr inh – inhibitors of YB-1 gene expression, primary screen, cell-based, fluorescence | delta delta Cp (YB-1 minus CDIP) (concentration not given with the values) | U2OS, qRT-PCR YB-1 vs CDIP delta delta Cp, 16 h; active compounds read high; zero = DMSO, each unit about twofold | hit rate 0.37% among 30,000 | AID 434959, 2010;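 active means delta delta Cp rounded down to an integer at or above 3, about 3 SD of DMSO wells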;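 further: higher means less YB-1 transcript or more CDIP transcript relative to DMSO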
An asterisk follows results filed as active; ? = inconclusive; / = no result shown.

SMILES	ROS inducer	YB-1 expr inh
C=CCN1C(=O)/C(=C/c2cc(C)n(-c3ccccn3)c2C)C(=O)NC1=S	113*	-0.13
COC1CC(OC2C(C)OC(OC3C(C)OC(OC4C(C)OC(O[C@H]5CC[C@@]6(C)C(=CC[C@]7(O)C6CC(OC(=O)c6ccccc6)[C@@]6(C)[C@]7(O)CC[C@@]6(O)C(C)=O)C5)CC4OC)CC3OC)CC2OC)OC(C)C1O (stereo partly specified)	20	0.22
Cn1c(CCN)nc2ccccc21	16	/
CC(C)C[C@H]1C(=O)N2CCC[C@H]2[C@]2(O)O[C@](NC(=O)[C@@H]3C=C4c5cccc6[nH]cc(c56)C[C@H]4N(C)C3)(C(C)C)C(=O)N12	120*	0.36
Cc1cc(-n2c(=S)[nH]c3ccccc3c2=O)ccc1Br	-15	/
C[C@@H]1O[C@@H](O[C@H]2[C@H](O)[C@@H](O)[C@H](O[C@@H]3C=C4CC[C@@H]5C(CC[C@]6(C)[C@@H](c7ccc(=O)oc7)CC[C@]56O)[C@@]4(C)CC3)O[C@@H]2CO)[C@H](O)[C@H](O)[C@H]1O (stereo partly specified)	61	-0.4
COc1ccc2c(c1OC)C(=O)O[C@H]2[C@H]1c2cc3c(cc2CCN1C)OCO3	7	6.4*
C[C@@H]1O[C@@H](OC2CCC3(C)C4CCC5(C)C(C6=CC(=O)OC6)CCC5(O)C4CC[C@H]3C2)[C@H](O)[C@H](O)[C@H]1O (stereo partly specified)	8	2.1
C[C@@H]1CN([C@H](C)CO)C(=O)CCCn2cc(nn2)CO[C@@H]1CN(C)C(=O)Oc1ccc2ccccc2c1	31	-0.28
C/C=C(\C)[C@H](O)[C@H](C)/C=C(C)/C=C/C/C(C)=C/Cc1[nH]c(OC)c(OC)c(=O)c1C	17	-0.53
c1ccc(CCCN2CCN(CCOC(c3ccccc3)c3ccccc3)CC2)cc1	23	22*
Fc1ccc(C(OCCN2CCN(CCCc3ccccc3)CC2)c2ccc(F)cc2)cc1	2	0.82
O=C1NC(=O)N(c2ccccc2)C(=O)/C1=C/c1ccco1	83*	-0.12
C[C@]12CC[C@H](O)C[C@H]1CC[C@@H]1[C@@H]2CC[C@]2(C)[C@@H](c3ccc(=O)oc3)CC[C@]12O	-6	-0.034
CSc1nc(-c2ccc(Cl)cc2)nn1C(=O)N(C)C	-9	/
CCC(C)[C@H]1C(=O)O[C@H](C(C)C)C(=O)N(C)[C@@H](C(C)CC)C(=O)O[C@H](C(C)C)C(=O)N(C)[C@@H](C(C)CC)C(=O)O[C@H](C(C)C)C(=O)N1C (stereo partly specified)	-26	-0.1
C[C@H]1O[C@@H](O[C@H]2C[C@@H](O)[C@]3(CO)C4C(CC[C@]3(O)C2)[C@@]2(O)CC[C@H](C3=CC(=O)OC3)[C@@]2(C)C[C@H]4O)[C@@H](O)[C@@H](O)[C@H]1O (stereo partly specified)	7	-0.13
CC[C@]12C=CCN3CC[C@@]4(c5ccc(OC)cc5N(C)[C@H]4[C@@](O)(C(=O)OC)[C@@H]1OC(C)=O)[C@@H]32	117*	-0.11
CC[C@@H]1/C=C\C=C\C[C@H](C)C(O)[C@](C)(O)C(=O)[C@H](C)C(O)[C@H](C)C(=O)[C@H](C)[C@@H](O)[C@H](C)/C=C/C(=O)O[C@H]2[C@@H](C)[C@@H](CC1)O[C@@]1(CC[C@@H](C)[C@@H](C[C@H](C)O)O1)[C@@H]2C (stereo partly specified)	133*	-0.57
COc1ccc2[nH]cc(CCN)c2c1	5	0.5
C[C@@H]1C(=O)O[C@H]2[C@H]1CC[C@@]1(C)C=CC(=O)[C@@]3(C)O[C@@]213	-4	4*
CC(=O)NC1C(OC2OC(CC(O)C3OC(n4ccc(=O)[nH]c4=O)C(O)C3O)C(O)C(O)C2NC(=O)/C=C/CCCCCCCCCC(C)C)OC(CO)C(O)C1O (stereo unspecified)	-13	-0.4
C[C@@H](CO)NC(=O)C1C=C2c3cccc4[nH]cc(c34)C[C@H]2N(C)C1 (stereo partly specified)	-9	-0.27
CO[C@H]1[C@H](O)[C@H](O[C@H]2CC[C@]3(C)C4CC[C@]5(C)[C@H](C6=CC(=O)OC6)CC[C@]5(O)C4CC[C@@H]3C2)O[C@@H](C)[C@@H]1O (stereo partly specified)	2	-0.012
COc1cc[n+](OC(=O)N2CCCCC2)c(C)c1	-5	/
CC(=O)O[C@H]1CC[C@]2(C=O)[C@H]3CC[C@]4(C)[C@@H](C5=CC(=O)OC5)CC[C@]4(O)[C@@H]3CC[C@]2(O)C1	?	-0.066
CC(N)Cc1c[nH]c2ccc(OCc3cccs3)cc12 (stereo unspecified)	99*	-1.3
